Measurements from ChEMBL document CHEMBL3988442, “University of Dundee, Small-Polar-MMV Screening Library” (2021).
For part of these data: Entries with a potency or affinity are not part of this list.

Tests used:
[1] = target: T1, Methionyl-tRNA synthetase, putative (Leishmania donovani (strain BPK282A1)) (UniProt E9BF75); experiment: Leishmania donovani Methionine tRNA synthetase (LdMetRS):v7. Dose response assay; assay type: functional; design: conc 80 nM, time 150 minutes
T1 sequence (whole entry): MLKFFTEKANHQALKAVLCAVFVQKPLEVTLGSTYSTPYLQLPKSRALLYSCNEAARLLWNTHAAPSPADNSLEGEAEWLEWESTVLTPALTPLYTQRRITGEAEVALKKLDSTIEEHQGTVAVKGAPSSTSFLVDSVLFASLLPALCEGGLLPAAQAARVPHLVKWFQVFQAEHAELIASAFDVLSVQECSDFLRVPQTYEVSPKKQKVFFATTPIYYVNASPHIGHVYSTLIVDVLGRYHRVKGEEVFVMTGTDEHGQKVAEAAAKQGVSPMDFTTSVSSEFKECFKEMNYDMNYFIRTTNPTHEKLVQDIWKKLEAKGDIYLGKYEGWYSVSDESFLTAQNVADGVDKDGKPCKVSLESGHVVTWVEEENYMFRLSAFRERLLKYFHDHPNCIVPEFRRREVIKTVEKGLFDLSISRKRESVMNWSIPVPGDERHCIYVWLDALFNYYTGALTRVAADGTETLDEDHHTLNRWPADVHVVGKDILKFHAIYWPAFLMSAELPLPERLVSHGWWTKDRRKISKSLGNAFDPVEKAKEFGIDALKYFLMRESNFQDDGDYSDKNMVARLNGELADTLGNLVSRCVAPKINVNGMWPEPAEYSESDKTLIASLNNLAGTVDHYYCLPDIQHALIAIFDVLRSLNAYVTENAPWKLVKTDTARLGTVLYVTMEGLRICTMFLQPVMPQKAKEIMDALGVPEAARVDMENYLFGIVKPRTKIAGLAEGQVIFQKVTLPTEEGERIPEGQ

[2] = target: Protein translocase subunit SecA (Escherichia coli (strain K12)) (UniProt P10408); experiment: Assay to Identify E. coli SecA ATPase Inhibitors; assay type: functional; design: scale not given: direction of the effect not stated beside the values; conditions: 30 µM
[3] = target: T2, Ubiquitin-activating enzyme e1, putative (Leishmania donovani (strain BPK282A1)) (UniProt E9BSI1); experiment: Leishmania donovani Ubiquitin Activating Enzyme (LdE1); assay type: functional; design: scale not given: direction of the effect not stated beside the values; conditions: 30 µM
T2 sequence (whole entry): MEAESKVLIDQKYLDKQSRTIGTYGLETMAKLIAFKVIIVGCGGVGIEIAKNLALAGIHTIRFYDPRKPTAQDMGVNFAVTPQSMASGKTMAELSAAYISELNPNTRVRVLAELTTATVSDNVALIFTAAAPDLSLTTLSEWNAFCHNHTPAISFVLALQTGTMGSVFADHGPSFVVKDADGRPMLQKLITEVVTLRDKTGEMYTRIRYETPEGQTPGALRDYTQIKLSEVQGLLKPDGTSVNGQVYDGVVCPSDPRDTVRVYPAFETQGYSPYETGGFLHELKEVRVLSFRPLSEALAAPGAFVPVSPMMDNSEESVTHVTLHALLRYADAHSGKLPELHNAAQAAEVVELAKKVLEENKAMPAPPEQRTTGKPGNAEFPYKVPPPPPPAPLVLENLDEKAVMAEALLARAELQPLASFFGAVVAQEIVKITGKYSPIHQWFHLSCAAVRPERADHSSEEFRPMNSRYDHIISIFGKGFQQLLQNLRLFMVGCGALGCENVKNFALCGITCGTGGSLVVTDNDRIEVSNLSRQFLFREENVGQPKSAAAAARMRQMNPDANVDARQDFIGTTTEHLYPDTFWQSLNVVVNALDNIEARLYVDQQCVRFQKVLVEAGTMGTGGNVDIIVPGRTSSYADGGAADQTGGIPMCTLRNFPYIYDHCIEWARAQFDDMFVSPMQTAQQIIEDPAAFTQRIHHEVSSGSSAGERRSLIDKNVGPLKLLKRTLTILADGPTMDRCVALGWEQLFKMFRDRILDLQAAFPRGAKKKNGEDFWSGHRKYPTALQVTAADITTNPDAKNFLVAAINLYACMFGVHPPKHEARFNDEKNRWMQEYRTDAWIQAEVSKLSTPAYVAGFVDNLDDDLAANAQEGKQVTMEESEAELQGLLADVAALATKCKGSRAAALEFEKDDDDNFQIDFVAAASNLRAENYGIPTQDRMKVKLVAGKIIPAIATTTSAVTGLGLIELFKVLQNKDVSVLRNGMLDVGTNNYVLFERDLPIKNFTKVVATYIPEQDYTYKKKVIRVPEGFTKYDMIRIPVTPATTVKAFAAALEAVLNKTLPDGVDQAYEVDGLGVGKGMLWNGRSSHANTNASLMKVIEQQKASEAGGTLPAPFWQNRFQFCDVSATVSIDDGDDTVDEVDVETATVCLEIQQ

[4] = target: AMP-activated protein kinase, AMPK (Homo sapiens) (UniProt P54646+O43741+P54619+Q9UGJ0+Q9Y478+Q13131+Q9UGI9); experiment: AMP-dependent Kinase enzyme assay. An in vitro enzyme assay that detects ADP turnover that is directly proportional to AMPK activity. This uses naive AMPK that is activated during the assay with MK-8722; assay type: functional; design: scale not given: direction of the effect not stated beside the values; conditions: 30 µM
[5] = target: Sialic acid-binding Ig-like lectin 9 (Homo sapiens) (UniProt Q9Y336); experiment: Hs-Siglec9 ALPHAscreen SOP 20170721; design: scale not given: direction of the effect not stated beside the values; conditions: 10 µM
[6] = test system: Trypanosoma cruzi; experiment: Trypanosoma cruzi phosphomannomutase and mannose-1-phosphate guanylyltransferase assay; assay type: functional; design: scale not given: direction of the effect not stated beside the values; conditions: 10 µM
[7] = target: T3, Arginase-2, mitochondrial (Homo sapiens) (UniProt P78540); experiment: in vitro enzyme assay to detect the production of urea directly proportional to the activity of Arginase II; assay type: functional; design: scale not given: in the data most compounds retested in dose-response had high values; conditions: 33.3 µM
T3 sequence (whole entry): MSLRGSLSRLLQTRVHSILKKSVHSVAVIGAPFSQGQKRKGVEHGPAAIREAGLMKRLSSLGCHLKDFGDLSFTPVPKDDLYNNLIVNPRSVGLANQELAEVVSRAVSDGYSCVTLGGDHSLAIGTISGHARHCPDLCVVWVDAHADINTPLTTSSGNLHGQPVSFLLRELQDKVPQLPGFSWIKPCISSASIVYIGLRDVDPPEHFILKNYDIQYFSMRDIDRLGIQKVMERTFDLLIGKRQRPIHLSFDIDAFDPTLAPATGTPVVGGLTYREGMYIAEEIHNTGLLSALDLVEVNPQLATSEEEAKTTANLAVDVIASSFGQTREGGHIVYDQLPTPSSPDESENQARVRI

[8] = target: T4, Proteasome subunit beta (Trypanosoma cruzi) (UniProt O96673); experiment: Trypanosoma cruzi proteasome chymotrypsin-like activity (TcProtChymo) assay.; assay type: functional; design: scale not given: in the data most compounds retested in dose-response had high values; conditions: 9.37 µM
T4 sequence (whole entry): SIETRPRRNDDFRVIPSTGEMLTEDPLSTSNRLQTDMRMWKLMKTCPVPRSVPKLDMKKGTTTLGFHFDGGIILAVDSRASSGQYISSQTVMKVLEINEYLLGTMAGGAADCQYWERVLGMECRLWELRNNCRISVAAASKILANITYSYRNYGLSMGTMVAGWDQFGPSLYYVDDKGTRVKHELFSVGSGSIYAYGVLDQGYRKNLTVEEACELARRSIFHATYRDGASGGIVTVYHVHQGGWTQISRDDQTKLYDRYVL

[9] = organism: Homo sapiens; experiment: To identify inhibition of the IFN signalling (Jak-Stat) pathway via expression of an eGFP reporter gene under the control of an IFN-stimulated response element (ISRE) containing MxA promoter.; assay type: functional; design: scale not given: direction of the effect not stated beside the values; conditions: 30 µM
[10] = target: T5, Tyrosyl-tRNA synthetase, putative (Trypanosoma cruzi (strain CL Brener)) (UniProt Q4DSP6); experiment: Trypanosoma cruzi tyrosyl tRNA synthetase (TcYRS) _High Tyrosine SOP; assay type: functional; design: scale not given: in the data most compounds retested in dose-response had high values; conditions: 30 µM
T5 sequence (whole entry): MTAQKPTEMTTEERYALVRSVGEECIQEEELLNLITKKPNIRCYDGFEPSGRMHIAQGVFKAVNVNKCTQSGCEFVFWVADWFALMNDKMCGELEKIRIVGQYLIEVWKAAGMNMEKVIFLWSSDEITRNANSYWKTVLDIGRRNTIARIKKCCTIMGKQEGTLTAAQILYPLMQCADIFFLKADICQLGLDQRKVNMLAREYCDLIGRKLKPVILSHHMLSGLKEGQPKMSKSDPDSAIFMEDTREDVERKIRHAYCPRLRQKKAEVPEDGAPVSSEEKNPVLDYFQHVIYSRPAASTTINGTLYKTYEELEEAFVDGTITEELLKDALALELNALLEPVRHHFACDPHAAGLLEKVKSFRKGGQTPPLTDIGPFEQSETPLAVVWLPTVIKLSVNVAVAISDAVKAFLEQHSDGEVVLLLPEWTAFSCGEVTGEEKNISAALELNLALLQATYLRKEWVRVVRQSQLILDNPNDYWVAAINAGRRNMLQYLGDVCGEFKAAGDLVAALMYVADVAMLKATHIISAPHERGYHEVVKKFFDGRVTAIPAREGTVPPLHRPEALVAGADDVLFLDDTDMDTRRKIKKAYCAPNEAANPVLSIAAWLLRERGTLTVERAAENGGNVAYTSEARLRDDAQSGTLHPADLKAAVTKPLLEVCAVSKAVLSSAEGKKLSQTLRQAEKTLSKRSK

[11] = target: T5, Tyrosyl-tRNA synthetase, putative (Trypanosoma cruzi (strain CL Brener)); experiment: Trypanosoma cruzi tyrosyl tRNA synthetase (TcYRS) SOP; assay type: functional; design: scale not given: direction of the effect not stated beside the values; conditions: 30 µM
[12] = target: Chromo domain-containing protein 1 (Saccharomyces cerevisiae (strain ATCC 204508 / S288c) (Baker's yeast)) (UniProt P32657); experiment: ScCHD-1 Enzyme Inhibition Assay; assay type: functional; design: scale not given: in the data most compounds retested in dose-response had high values; conditions: 30 µM
Chain of Chromo domain-containing protein 1 (Saccharomyces cerevisiae (strain ATCC 204508 / S288c) (Baker's yeast)) (P32657 whole entry, the tested form may be a part): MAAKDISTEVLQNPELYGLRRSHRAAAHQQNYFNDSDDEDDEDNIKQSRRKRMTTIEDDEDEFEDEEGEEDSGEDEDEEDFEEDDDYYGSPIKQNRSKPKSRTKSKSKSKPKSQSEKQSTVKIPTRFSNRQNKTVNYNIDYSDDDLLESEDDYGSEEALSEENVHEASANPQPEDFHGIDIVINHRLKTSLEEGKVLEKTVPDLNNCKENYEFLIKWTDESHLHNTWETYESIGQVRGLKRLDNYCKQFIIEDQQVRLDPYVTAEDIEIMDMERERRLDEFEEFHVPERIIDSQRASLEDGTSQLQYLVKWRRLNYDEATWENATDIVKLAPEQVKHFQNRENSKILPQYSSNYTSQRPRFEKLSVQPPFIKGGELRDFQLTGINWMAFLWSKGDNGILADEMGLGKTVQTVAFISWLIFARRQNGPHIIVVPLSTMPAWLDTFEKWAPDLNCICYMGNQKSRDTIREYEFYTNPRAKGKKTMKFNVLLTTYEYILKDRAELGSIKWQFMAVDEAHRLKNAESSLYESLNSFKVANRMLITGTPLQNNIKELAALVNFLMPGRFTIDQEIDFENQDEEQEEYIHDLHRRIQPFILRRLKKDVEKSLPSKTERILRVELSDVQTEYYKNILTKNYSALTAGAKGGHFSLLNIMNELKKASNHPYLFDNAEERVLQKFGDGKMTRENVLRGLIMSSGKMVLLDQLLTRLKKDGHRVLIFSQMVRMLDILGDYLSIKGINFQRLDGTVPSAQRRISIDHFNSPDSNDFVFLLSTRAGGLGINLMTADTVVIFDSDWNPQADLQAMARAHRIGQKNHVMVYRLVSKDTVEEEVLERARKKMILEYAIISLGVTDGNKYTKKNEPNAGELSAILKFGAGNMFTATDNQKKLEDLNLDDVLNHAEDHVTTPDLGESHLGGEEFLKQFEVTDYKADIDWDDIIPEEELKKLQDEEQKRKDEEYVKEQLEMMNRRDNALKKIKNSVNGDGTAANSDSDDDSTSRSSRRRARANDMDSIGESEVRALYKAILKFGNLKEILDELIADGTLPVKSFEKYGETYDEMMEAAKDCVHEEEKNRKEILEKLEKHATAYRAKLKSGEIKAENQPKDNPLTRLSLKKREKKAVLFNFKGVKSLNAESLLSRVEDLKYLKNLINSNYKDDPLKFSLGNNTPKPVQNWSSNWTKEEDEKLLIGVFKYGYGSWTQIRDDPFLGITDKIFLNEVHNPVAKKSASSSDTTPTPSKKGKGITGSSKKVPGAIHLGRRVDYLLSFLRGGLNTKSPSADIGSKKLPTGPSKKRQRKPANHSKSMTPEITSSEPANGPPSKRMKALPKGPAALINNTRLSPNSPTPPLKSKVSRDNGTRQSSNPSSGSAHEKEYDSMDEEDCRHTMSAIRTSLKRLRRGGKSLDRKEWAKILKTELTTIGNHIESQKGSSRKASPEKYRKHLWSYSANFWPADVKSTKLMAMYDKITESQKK

Chain of Sialic acid-binding Ig-like lectin 9 (Homo sapiens) (Q9Y336 whole entry): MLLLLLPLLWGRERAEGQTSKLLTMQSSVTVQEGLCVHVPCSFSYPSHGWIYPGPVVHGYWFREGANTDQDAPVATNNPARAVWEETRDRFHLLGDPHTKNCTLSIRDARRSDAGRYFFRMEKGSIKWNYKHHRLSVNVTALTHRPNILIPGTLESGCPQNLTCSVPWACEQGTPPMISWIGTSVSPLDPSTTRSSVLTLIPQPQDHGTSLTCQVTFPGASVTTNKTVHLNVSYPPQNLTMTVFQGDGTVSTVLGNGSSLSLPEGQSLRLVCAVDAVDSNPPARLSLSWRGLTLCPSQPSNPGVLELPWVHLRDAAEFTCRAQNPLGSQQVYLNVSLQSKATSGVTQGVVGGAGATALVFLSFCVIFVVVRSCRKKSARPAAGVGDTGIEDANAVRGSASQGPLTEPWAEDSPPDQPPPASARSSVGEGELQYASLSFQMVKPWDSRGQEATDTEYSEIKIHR
Chain of Protein translocase subunit SecA (Escherichia coli (strain K12)) (P10408 whole entry): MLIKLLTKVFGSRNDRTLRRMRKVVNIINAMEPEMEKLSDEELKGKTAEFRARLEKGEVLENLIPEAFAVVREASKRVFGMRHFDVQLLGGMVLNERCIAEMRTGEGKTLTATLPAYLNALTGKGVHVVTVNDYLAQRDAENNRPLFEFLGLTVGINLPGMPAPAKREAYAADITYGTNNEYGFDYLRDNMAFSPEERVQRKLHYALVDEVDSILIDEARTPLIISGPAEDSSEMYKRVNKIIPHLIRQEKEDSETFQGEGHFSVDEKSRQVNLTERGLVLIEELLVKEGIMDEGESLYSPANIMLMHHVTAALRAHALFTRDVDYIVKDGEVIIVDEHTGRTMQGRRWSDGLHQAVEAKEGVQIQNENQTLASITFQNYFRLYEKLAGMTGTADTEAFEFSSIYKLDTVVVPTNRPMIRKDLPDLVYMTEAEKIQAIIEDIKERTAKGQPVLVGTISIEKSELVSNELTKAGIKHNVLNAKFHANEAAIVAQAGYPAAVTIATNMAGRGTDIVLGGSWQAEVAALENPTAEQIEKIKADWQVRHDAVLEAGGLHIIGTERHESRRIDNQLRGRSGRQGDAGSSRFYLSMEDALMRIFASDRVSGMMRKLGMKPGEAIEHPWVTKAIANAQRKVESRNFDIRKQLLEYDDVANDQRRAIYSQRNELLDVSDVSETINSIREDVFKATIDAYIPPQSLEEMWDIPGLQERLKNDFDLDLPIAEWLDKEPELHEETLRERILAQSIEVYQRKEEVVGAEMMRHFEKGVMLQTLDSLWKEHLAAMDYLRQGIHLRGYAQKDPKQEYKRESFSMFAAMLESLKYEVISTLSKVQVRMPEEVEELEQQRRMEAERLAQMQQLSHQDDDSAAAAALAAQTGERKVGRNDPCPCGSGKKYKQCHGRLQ

Which PXC50 ([1]; BOTTOM 1.675324724, HILLSLOPE 0.887004354, MAX_EFFECT 86.8852459, TOP 97.31963994) does the source give for `Cn1ncc2c(NCCO)nc(Nc3ccc(F)c(F)c3)nc21` here?
The PXC50 was 5.01.

What about the PXC50 ([1]; BOTTOM 3.874295481, HILLSLOPE 1.000014766, MAX_EFFECT 87.03703704, TOP 93.55609097) of the same compound?
The PXC50 was 5.08.

And the PXC50 ([1]; BOTTOM 3.975924252, HILLSLOPE 0.806965021, MAX_EFFECT 84.10596026, TOP 99.5157675)?
Its PXC50 is 4.91.

What about the PXC50 ([1]; BOTTOM 7.489204203, HILLSLOPE 1.122010423, MAX_EFFECT 83.60655738, TOP 90.20006383) of the same compound?
The PXC50 was 4.96.

And the PXC50 ([1]; BOTTOM -1.215365939, HILLSLOPE 0.665929937, MAX_EFFECT 87.19646799, TOP 108.6182019)?
The PXC50 was 4.92.

`Cc1cc(C)c(CNC(=O)N2CCCC2c2cccn2C)c(=O)[nH]1` (stereo unspecified) was tested. Which PXC50 ([1]; BOTTOM 1.39525403, HILLSLOPE 1.863289847, MAX_EFFECT 51.97132616, TOP 100.0) did it give?
Its PXC50 is 4.01.

And the PXC50 ([1]; BOTTOM -10.14330359, HILLSLOPE 0.427510045, MAX_EFFECT 50.72463768, TOP 100.0)?
The PXC50 was 4.22.

And the PXC50 ([1]; MAX_EFFECT 28.8676236)?
The PXC50 was under 4.

What about the PXC50 ([1]; MAX_EFFECT 30.90211132) of the same compound?
The PXC50 was under 4.

And the PXC50 ([1]; MAX_EFFECT 48.51485149)?
The PXC50 was under 4.

And the Percent Effect [2]?
The Percent Effect was -1.81%.

And the Percent Effect [3]?
The Percent Effect was 8.86%.

What about the Percent Effect [4] of the same compound?
The Percent Effect was 3.05%.

And the Percent Effect [5]?
The Percent Effect was 2.38%.

What about the Percent Effect [6] of the same compound?
Its Percent Effect is 2.97%.

And the Percent Effect [7]?
The Percent Effect was 3.66%.

What about the Percent Effect [8] of the same compound?
The Percent Effect was 10.6%.

And the Percent Effect [9]?
The Percent Effect was -3.9%.

What about the Percent Effect [10] of the same compound?
The Percent Effect was 13.5%.

And the Percent Effect [11]?
Its Percent Effect is 27.9%.

And the Percent Effect [12]?
The Percent Effect was -14.4%.
